# Biological target: AMP-activated protein kinase, AMPK (Homo sapiens) (UniProt P54646+O43741+P54619+Q9UGJ0+Q9Y478+Q13131+Q9UGI9)
# Assay: AMP-dependent Kinase enzyme assay. An in vitro enzyme assay that detects ADP turnover that is directly proportional to AMPK activity. This uses naive AMPK that is activated during the assay with MK-8722
# Assay type: functional
# Design: scale not given: direction of the effect not stated beside the values
# Details: 30 µM
row,Structure (SMILES),Percent Effect [%]
1,Cc1noc(C)c1CCCNC(=O)Nc1cccc([S+](C)[O-])c1 (stereo not given),4.42
2,O=C(Cn1cc(I)cn1)N1CCNC1=O,0.6
3,COC(=O)NCC(=O)N1CCC(c2cc3ccccc3[nH]2)CC1,6.03
4,CNC(=O)c1cn2cc(-c3ccccc3Cl)n(CC=C(C)C)c(=O)c2n1,3.23
5,O=C(CN1CCC(c2nnc(C(F)(F)F)o2)CC1)NCc1ccccc1,0.729
6,O=C1NCCCCC1NC(=O)N1CCc2ccccc21 (stereo not given),-3.02
7,Cc1ncn(CCNC(=O)Nc2ccccc2)c(=O)c1C,-8.41
8,COCc1nc(C2CC2)nn1-c1ccccc1Cl,-1.23
9,CN(C)c1ncccc1CNC(=O)CCNc1ncccn1,-6.85
10,Cc1ccccc1S(=O)(=O)Cc1nsc(N(C)C)n1,-0.34
11,CCOCCN1CCN(c2ccc(C#N)cn2)CC1CC (stereo not given),6.68
12,CCOc1cccc(C(C(=O)O)N(C)Cc2cc(C)no2)c1 (stereo not given),7.67
13,COC(=O)CSCc1nc(-c2ccc(Cl)cc2)no1,-4.75
14,CC(C)c1ccc(/C=C/CC(=O)NC2CCN(C(N)=O)CC2)cc1,-2.39
15,Cc1nc(CNC(=O)c2cc(COc3cccc(F)c3)[nH]n2)n[nH]1,0.77
16,CNC(=O)c1sc(C(NC(=O)c2ccccc2)C2CC2)nc1C (stereo not given),-1.61
17,O=C1NC(C(=O)NCc2cccnc2Oc2ccc(F)cc2F)CO1 (stereo not given),5.7
18,COc1ncccc1C(=O)NCCn1nc(C)ccc1=O,-4.66
19,CN(C)c1ccc(C(=O)N2CCC(c3cc4cnccc4[nH]3)CC2)cc1,20.5
20,CC(C)(C)Oc1ccc(NCC(=O)NCc2ccco2)cc1,9.8

row,Structure (SMILES),Percent Effect [%]
1,Cc1nc[nH]c1CN(C)Cc1cnn(-c2ccc(F)cc2)c1,10.8
2,CN(Cc1nc2ccccc2[nH]1)C(=O)CN(C)c1ccccc1,-1.06
3,CCn1cnnc1CNC(=O)N1CCOC(c2ccc(Cl)cc2)C1 (stereo not given),-4.37
4,CC(CNC(=O)c1cc(Cn2cnc3ccccc32)[nH]n1)N1CCCC1 (stereo not given),-5.09
5,COCCNc1ncnc2c1CCN(C(=O)CC1CCC(=O)N1)CC2 (stereo not given),15.1
6,COc1ccnc(CNc2nc(C)nc(C)c2C)c1,-6.37
7,O=C(c1nnn(-c2ccc(F)cc2)n1)N(CCO)Cc1ccccc1,3.9
8,Cc1ccc(C(=O)NCc2cc(F)ccc2N2CCCN(C)CC2)o1,9.19
9,CCN(C)C[C@@H]1CN(C(=O)c2cc(C(F)(F)F)n[nH]2)C[C@@H]1CO,7.62
10,NCc1ccnc(Oc2ccc(F)cc2)c1,14.1
11,Cc1nc(CN2CCN(c3cc(CCN)ncn3)CC2)cs1,-0.86
12,COc1cccc(OCC2CCCN(c3cc(C(N)=O)ccn3)C2)c1 (stereo not given),4.97
13,Cc1nnc(CN(Cc2ccco2)Cc2cccc3c2OCO3)n1C,-4.86
14,FC(F)(F)c1csc(N2CCN(Cc3ccccn3)CC2)n1,7.24
15,CN(C)CC(=O)N1CCN(c2cc(N3CCCC3CO)ncn2)CC1 (stereo not given),-7.31
16,Oc1c(F)cc(CNc2cccc(-c3nnc[nH]3)c2)cc1F,40.3
17,CN(C)CCN(Cc1ccc(Cl)cc1)C(=O)c1ccn(C)c(=O)c1,6.12
18,Cn1cc(CN2CCS(=O)(=O)C(C)(C)C2)cn1,5.13
19,O=C(c1coc(-c2ccccc2)n1)N1CCCC1,5.08
20,Cc1cccnc1NC(=O)c1ccc(F)c(S(=O)(=O)NC2CC2)c1,-4.18

# Source: ChEMBL document CHEMBL3988442, “University of Dundee, Small-Polar-MMV Screening Library” (2021)
